Reference: PubChem BioAssay AID922 (National Center for Advancing Translational Sciences (NCATS), 2007)
Records with an inconclusive call do not appear. The source made the active and inactive calls. The call rests on the fitted dose curve; in most records, active means well fitted inhibition curve with a large enough effect in the signal ratio, with a control signal flat; inconclusive means small, poorly fitted or top-dose-only effect, or effect the other way; inactive means flat fitted curve, though single readings scatter; the % refers to the signal ratio.

assay: Confirmation Concentration-Response Assay for Identification of Small Molecule Antagonists of Stat Signaling Pathway; conditions: SIE-bla cells, IL-6 stimulated, beta-lactamase ratio, 5 h
Source text: NIH Molecular Libraries Screening Centers Network [MLSCN] NIH Chemical Genomics Center [NCGC] MLSCN Grant: None NCGC Assay Overview: This assay is a retest of actives identified from the Stat signaling pathway assay (PubChem AID 446). The Stat assay is cell-based and measures Interleukin 6 (IL-6) mediated modulation of a beta-lactamase reporter gene controlled by a STAT inducible element (SIE-bla cells, Invitrogen). IL-6 is a cytokine that signals via the JAK/STAT pathway and is implicated in cancer and inflammation. SIE-bla cells are induced by IL-6 at 40 pM EC50 and inhibited by the pan JAK inhibitor, 2-(1,1-Dimethylethyl)-9-fluoro-3,6-dihydro-7H-benz[h]-imidaz[4,5-f]isoquinolin-7-one, at approximately 10 nM IC50. Plated cells were incubated overnight and on the following day, stimulated with 40 pM IL-6 for 5 hrs. The assay was stimulated with an EC50 of IL-6 to retest inhibitors of STAT signaling.
NCGC Assay Protocol Summary: Cells were trypsinized, washed in assay medium (AM, OPTI MEM with 0.5% fetal bovine serum, 0.1 mM nonessential amino acids, 1 mM sodium pyruvate, 10mM HEPES pH 7.3, 100U/ml penicillin, and 100 ug/ml streptomycin) and suspended at […] in AM. Approximately 2500 cells in 5 uL/well was dispensed into 1536-well plates and the cells were incubated overnight at 37 C. 23 nL of compound were delivered by a pin tool and 1 uL of IL-6 (40 pM final concentration in AM) was added. After plates were incubated at 37 C for 5 hrs, 1uL of detector mix (LiveBLAzerTM, Invitrogen) was added, the plates incubated at room temperature for 2.5 hrs, and fluorescence intensity at 460 and 530 nm emissions was measured at 405 nm excitation by an Envision (Perkin Elmer).

Row | SMILES | Potency
1 | COc1ccc(C[C@@H]2C(=O)N[C@H](C)C(=O)N(C)[C@@H]3C(=O)N(C)[C@@H](Cc4ccc(O)c(c4)Oc4ccc(cc4)[C@H]3O)C(=O)N[C@@H](C)C(=O)N[C@H](C)C(=O)N2C)cc1 | 0.398 µM (active)
2 | CC(C)[C@H](CO)Nc1nc(Nc2cccc(Cl)c2)c2ncn(C(C)C)c2n1 | 5.01 µM (active)
3 | C[C@]1(C(=O)O)[C@@H]2CC[C@@H](O2)[C@@]1(C)C(=O)O | 10 µM (active)
4 | CC(C)C[C@H]1C(=O)N2CCC[C@H]2[C@]2(O)O[C@](NC(=O)[C@@H]3C=C4c5cccc6[nH]c(Br)c(c56)CC4N(C)C3)(C(C)C)C(=O)N12 (stereo partly specified) | 12.6 µM (active)
5 | CC[C@@H]1CN2CCc3cc(OC)c(OC)cc3[C@H]2C[C@@H]1C[C@@H]1NCCc2cc(OC)c(OC)cc21 | 0.398 µM (active)
6 | CCn1cnc2c(Nc3cccc(Cl)c3)nc(N[C@@H]3CCCC[C@H]3N)nc21 | 3.98 µM (active)
